In PubChem BioAssay (NCATS):
Records with an inconclusive call do not appear. Unmarked numbers belong to inactive results. Calls of active or inactive are those of the source. Calls come from the whole dose curve.

test: Validation screen for inhibitors of Lassa infection (AID 463096); conditions: Lassa virus infection, cell-based; series mostly up to 46.1 µM; activity change, negative = inhibition: at the top concentration
% is set by controls: 0 for no effect and ±100 for the full control effect; potency is the fitted concentration of half-maximal effect.

Row | SMILES | activity change, negative = inhibition [%] | Potency
1 | CC(C)NCC(O)COc1ccc(CCOCC2CC2)cc1 (stereo unspecified) | 23.8 | 
2 | O=c1n(CCCN2CCN(c3cccc(Cl)c3)CC2)nc2ccccn12 | 1.15 | 
3 | O=C(C1CCCCC1)N1CC(=O)N2CCc3ccccc3C2C1 (stereo unspecified) | -0.301 | 
4 | COc1ccccc1OCC(O)CN1CCN(CC(=O)Nc2c(C)cccc2C)CC1 (stereo unspecified) | -0.707 | 
5 | CCN(CC)CCOC(=O)C1(C2CCCCC2)CCCCC1 | -47.9 | 
6 | CCOC(=O)c1ncn2c1CN(C)C(=O)c1cc(F)ccc1-2 | 7.31 | 
7 | CCC1(c2ccccc2)C(=O)NCNC1=O | 36.3 | 
8 | COc1cc2nc(N3CCN(C(=O)C4COc5ccccc5O4)CC3)nc(N)c2cc1OC (stereo unspecified) | -17.6 | 
9 | CCCNC(=O)NS(=O)(=O)c1ccc(Cl)cc1 | -4.13 | 
10 | CC(C)NCC(O)c1ccc(O)c(O)c1 (stereo unspecified) |  | inactive
11 | Oc1ccc(C2CNCCc3c2cc(O)c(O)c3Cl)cc1 (stereo unspecified) | 26.6 | 
12 | C[C@](N)(Cc1ccc(O)c(O)c1)C(=O)O | 35.4 | 
13 | NC[C@H](O)c1ccc(O)c(O)c1 | 37.9 | 
14 | NC(=O)NO | -12.9 | 
15 | NC12CC3CC(CC(C3)C1)C2 | 34.3 | 
16 | CN/C(=C\[N+](=O)[O-])NCCSCc1ccc(CN(C)C)o1 | -7.84 | 

Row | SMILES | activity change, negative = inhibition [%] | Potency
17 | COC(=O)[C@H]1[C@H]2C[C@@H]3c4[nH]c5cc(OC)ccc5c4CCN3C[C@H]2C[C@@H](OC(=O)c2cc(OC)c(OC)c(OC)c2)[C@@H]1OC |  | 7.94 µM (active)
18 | CCCN1C[C@H](CSC)C[C@@H]2c3cccc4[nH]cc(c34)C[C@H]21 | -13.4 | 
19 | CCN(CC)CCCC(C)Nc1ccnc2cc(Cl)ccc12 (stereo unspecified) | -22.4 | 
20 | Cc1oncc1C(=O)Nc1ccc(C(F)(F)F)cc1 | -49.4 | 
21 | CNC1(C)C2CCC(C2)C1(C)C (stereo unspecified) | 30.4 | 
22 | NS(=O)(=O)c1cc2c(cc1Cl)NC=NS2(=O)=O | 7.75 | 
23 | COc1cc2nc(N3CCN(C(=O)C4CCCO4)CC3)nc(N)c2cc1OC (stereo unspecified) | -13.9 | 
24 | Cc1cnc(C(=O)NCCc2ccc(S(=O)(=O)NC(=O)NC3CCCCC3)cc2)cn1 | 24.3 | 
25 | Nc1nnc(-c2cccc(Cl)c2Cl)c(N)n1 | 26.3 | 
26 | COC(=O)Nc1nc2ccc(C(=O)c3cccs3)cc2[nH]1 | -32 | 
27 | CN(C)CCOC(C)(c1ccccc1)c1ccccn1 (stereo unspecified) | 29.4 | 
28 | CCN(CC)CCNC(=O)c1cc(Cl)c(N)cc1OC | 12.8 | 
29 | CCN(CC)C(=S)SSC(=S)N(CC)CC |  | 10 µM (active)
30 | CC(C)C(=O)Nc1ccc([N+](=O)[O-])c(C(F)(F)F)c1 | -2.39 | 
31 | CC(COc1ccccc1)N(CCCl)Cc1ccccc1 (stereo unspecified) | 1.94 | 
